The panel holds about 83,000 compounds, 20% with a hit somewhere; the sample as a whole holds those more often.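 Testing used 96-well plates and a 48-hour single-concentration exposure. Example: -40 means 40% of the starting cells died.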 Values without a mark were called inactive. The source made the active and inactive calls. The calls were made as follows: active = growth percent below 10; inactive = the rest.
Key:
Test in all cases: NCI-60 one-dose screen, 48 h (100 = growth as untreated, 0 = no growth, -100 = all killed)
Conditions in all cases: 10 µM
HT29 colon = test system: HT29 colon
SNB-75 CNS = test system: SNB-75 CNS
SNB-19 CNS = test system: SNB-19 CNS
U251 CNS = test system: U251 CNS
PC-3 prostate = test system: PC-3 prostate
SK-MEL-5 melanoma = test system: SK-MEL-5 melanoma
UACC-62 melanoma = test system: UACC-62 melanoma
LOX IMVI melanoma = test system: LOX IMVI melanoma
SK-MEL-2 melanoma = test system: SK-MEL-2 melanoma
SK-MEL-28 melanoma = test system: SK-MEL-28 melanoma

SMILES	growth (HT29 colon)	growth (SNB-75 CNS)	growth (SNB-19 CNS)	growth (U251 CNS)	growth (PC-3 prostate)	growth (SK-MEL-5 melanoma)	growth (UACC-62 melanoma)	growth (LOX IMVI melanoma)	growth (SK-MEL-2 melanoma)	growth (SK-MEL-28 melanoma)
Cc1cccc2c(NCCN(C)C)c3cccc(C(=O)NCCN(C)C)c3nc12	-43.7% (active)	-24.7% (active)	14.5%	-43% (active)	-31% (active)	3.71% (active)	20.8%	-61.9% (active)	-6.23% (active)	–
COC(=O)[C@@H]1[C@H](O)[C@H](C)[C@H](O)[C@@](C)(O)/C=C\C=C(C)C(=O)Nc2c(C)c(OC(C)=O)c3c(c2O)C(=O)C(C)=C2OCOC(=C23)C(C)=C[C@@](C)(O)[C@H](O)[C@@H](C)[C@H]1OC(C)=O	111%	81.9%	112%	104%	22%	98%	97.8%	104%	117%	–
CN1CC[C@@H](c2c(O)cc(O)c3c(=O)cc(-c4ccccc4Cl)oc23)[C@@H](O)C1	-7.65% (active)	-71.9% (active)	13.6%	8.62% (active)	-48.9% (active)	-38.5% (active)	-48.8% (active)	5.25% (active)	-40.7% (active)	–
COc1cc(Nc2ncnc(Nc3ccc4c(n3)NC(=O)C(C)(C)O4)n2)cc(OC)c1OC	-12.6% (active)	-80.3% (active)	31.1%	15.9%	25.5%	48.2%	20.3%	-27% (active)	46.5%	51.2%
COc1cc(/C(=C2/O[C@@H]([C@H]3COC(C)(C)O3)[C@H]3OC(C)(C)O[C@@H]23)c2ccc3ccccc3c2)cc(OC)c1OC	41%	41.1%	29%	18%	27%	38.3%	46.5%	46.4%	-49.7% (active)	–
CN(C)CCCn1c(=O)c2ccccc2c2cnc3[nH]ccc3c21	-9.52% (active)	26.5%	13.6%	8.32% (active)	-9.22% (active)	10.3%	-20.2% (active)	1.3% (active)	-8.38% (active)	21.1%
COc1cc([C@@H]2c3cc4c(cc3C(Br)[C@H]3COC(=O)[C@H]23)OCO4)cc(OC)c1OC (some centres undefined)	-10.4% (active)	9.76% (active)	-32.3% (active)	1.29% (active)	0.631% (active)	-64.9% (active)	14.1%	23.8%	7.95% (active)	–
CCCC1(CC(=O)O)OCCc2c1[nH]c1ccccc21 (centres undefined)	110%	65.8%	128%	108%	91.7%	100%	93.2%	108%	114%	–
COc1ccc(-c2csc(NC(=O)CSc3nc(C)c(-c4ccccc4)n3Nc3ccccc3)n2)cc1	67.7%	49%	82.7%	61.7%	34%	54.4%	47%	36.8%	82%	89.6%
O=C1/C(=C\c2ccccc2)CN(C(=O)c2ccccc2)C/C1=C\c1ccccc1	-48.5% (active)	49.7%	55.2%	-32.6% (active)	6.58% (active)	-22.8% (active)	-1.94% (active)	-80.3% (active)	58.6%	-7.74% (active)
Nc1ncn(C2OC(CO)C(O)C2O)c(=O)n1 (centres undefined)	6.45% (active)	-32.7% (active)	17.2%	5.19% (active)	-30.7% (active)	25.5%	-8.83% (active)	-33.7% (active)	-21.2% (active)	–
C#Cc1ccc(-n2c(/C=C/c3ccc(O)cc3)nc3ncccc3c2=O)cc1	109%	-1.11% (active)	82%	62.5%	65.3%	22.3%	29.1%	55.5%	19.9%	51.7%
COC(=O)c1ccc(=O)oc1	113%	91.1%	103%	97.4%	91.5%	103%	93.6%	98.4%	91.9%	–
COc1ccc(NC(=O)Cc2nc3nc4sc(C)c(C)c4c(=O)n3[nH]2)cc1	94.1%	101%	105%	91.2%	95.9%	86.7%	107%	89.7%	103%	115%
CN(C)c1ccc(Cc2ccc(N(C)C)cc2Cl)c(Cl)c1	102%	77.7%	102%	110%	86.8%	91.9%	88.6%	96%	113%	105%
COc1cc(C(=C2O[C@@H]([C@H]3COC(C)(C)O3)[C@H]3OC(C)(C)O[C@@H]23)c2cc(OC)c(OC)c(OC)c2)cc(OC)c1OC	114%	99.8%	109%	107%	90%	105%	100%	99.1%	158%	–
CC1(C)CCC(=NNC(N)=S)CC1	95.1%	88.2%	108%	105%	109%	111%	103%	89%	130%	115%
O=C(CSSCC(=O)c1ccc(Cl)cc1)c1ccc(Cl)cc1	92.6%	62%	52.8%	53.7%	61.1%	29.7%	57.8%	40.7%	79.5%	59.5%
CC(C)C[C@H](NC(=O)[C@H](Cc1cccc2ccccc12)NS(=O)(=O)c1cccc2cccnc12)B(O)O	-56.6% (active)	-51.9% (active)	8.26% (active)	-52.9% (active)	-23.2% (active)	-85.8% (active)	-50.9% (active)	-78.7% (active)	-41.2% (active)	–
O=C(C[n+]1ccccc1)c1ccc2ccccc2c1	92%	75.1%	99.5%	95.3%	87.8%	102%	96%	99.8%	112%	–
CCN(CCCCCCN1CC(=O)N(CCCCCCN(CC)Cc2ccccc2OC)CC1=O)Cc1ccccc1OC	20%	76.6%	94.8%	88.8%	77.1%	90.9%	104%	85.8%	63.4%	–
O=C(Cc1csc2nc(-c3ccc(Cl)cc3)cn12)N/N=C/c1ccccc1O	82.1%	68.6%	60.8%	42.2%	55.2%	45.8%	46%	38.6%	75.8%	–
CCC1(C(C)C)NC(=O)NC1=O (centres undefined)	106%	100%	101%	98.2%	98.5%	104%	94.6%	99.7%	83.8%	–
COc1ccc(N=C2C(=Nc3ccc(OC)cc3)N(c3ccc(N(C)C)cc3)C(=S)N2c2ccc(OC)cc2)cc1	84%	8.69% (active)	75.1%	49.3%	52.5%	84.8%	98.2%	86.3%	90.7%	–
COc1cc(-c2nc(-c3nnc(-c4ccccc4Cl)o3)c3ccccn23)cc(OC)c1OC	91.4%	79.4%	101%	96.9%	74.2%	80.2%	69.8%	77.9%	79%	94.6%
CC(=O)/C(=C/c1ccccc1)C(=O)CC(C)C	74.4%	91.4%	106%	63.6%	–	88.1%	92.4%	-23% (active)	109%	95.6%
COc1ccc2c(c1)N(CCO)C1=C(C(=O)OC1)C2c1ccc(OC)c(OC)c1 (centres undefined)	9.84% (active)	16.2%	53.2%	34.5%	–	16.9%	27.3%	38.2%	–	61.6%
O=C(CCCCCCC(=O)Nc1cccnc1)NO	13.2%	-13.5% (active)	68.1%	42.2%	–	15.3%	25.3%	62.4%	28.8%	–
CC(C)=NNc1ncnc2c1ncn2C1OC(CO)C(O)C1O (centres undefined)	18.1%	32.1%	42.5%	29.1%	–	20.5%	34.7%	7.06% (active)	41.4%	54.7%
